NPYLR7 agonist: agonists of mosquito NPYLR7 receptor, primary screen, cell-based, Aedes aegypti, calcium fluorescence, mosquito biting behavior | Aedes aegypti neuropeptide Y-like receptor 7 (NPYLR7) | HEK293T NPYLR7/Galpha15, GCaMP6s calcium fluorescence | activation, % at 10 µM | 270,000 tested, 0.15% active | AID 1259423, 2018; in the data active = activation above about 40%
mcGAS lum: cyclic GMP-AMP synthase inhibitors, mouse, primary biochemical chemiluminescence; Q8C6L5; recombinant cGAS, Kinase-Glo ATP depletion luminescence; inhibition, % at 12.5 µM; 160,000 tested, 0.15% active; AID 1259399, 2018
Target sequence (Q8C6L5 whole entry, looked up): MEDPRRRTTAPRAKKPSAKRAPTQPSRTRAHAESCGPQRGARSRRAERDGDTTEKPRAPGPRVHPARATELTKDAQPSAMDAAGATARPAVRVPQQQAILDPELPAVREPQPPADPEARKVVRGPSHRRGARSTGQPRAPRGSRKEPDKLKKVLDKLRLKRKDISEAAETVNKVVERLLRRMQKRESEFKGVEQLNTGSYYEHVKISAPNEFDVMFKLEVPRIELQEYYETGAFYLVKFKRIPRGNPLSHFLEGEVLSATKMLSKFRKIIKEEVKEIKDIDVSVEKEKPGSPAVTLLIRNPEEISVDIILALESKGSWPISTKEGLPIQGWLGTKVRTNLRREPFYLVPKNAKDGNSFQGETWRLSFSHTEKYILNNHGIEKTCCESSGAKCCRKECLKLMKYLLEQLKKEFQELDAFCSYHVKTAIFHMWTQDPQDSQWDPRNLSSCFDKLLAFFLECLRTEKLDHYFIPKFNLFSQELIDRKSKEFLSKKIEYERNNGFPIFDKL
hcGAS inh: Primary biochemical luminescence assay for human cyclic GMP-AMP synthase inhibitors; Q8N884; recombinant h-cGAS, ATP depletion, Kinase-Glo luminescence; inhibition, % at 12.5 µM; 290,000 tested, 0.081% active; AID 1259398, 2018
Hits are given with their value; . = inactive; / = no result shown. Compounds with a hit are over-represented: about 0.24% of the library has one in this group of screens. Cut-off read from the data, not from the text of the source, unless noted: active = inhibition above about 40%; inactive = the rest.

SMILES | NPYLR7 agonist | mcGAS lum | hcGAS inh
COc1ccc(CN(C)Cc2ccc3ccccc3n2)cc1O | . | . | .
COCC1(C(=O)N(C)Cc2n[nH]c3c2CCCCC3)CCC1 | . | / | .
COc1ccccc1OCC1c2ccsc2CCN1C(=O)CN(C(=O)Cc1ccccc1)C1CC1 (centres undefined) | . | . | .
Cc1cccc(N2C(=O)c3cccc4c(N)ccc(c34)C2=O)c1 | . | . | .
CCc1ccc(C(=O)N2CCc3ccccc3C2c2ccc(F)cc2)cc1 (centres undefined) | . | . | .
CN(C)C(=O)c1ccc(NCc2ccc(C#N)cc2)cc1Cl | . | . | .
CSc1nnc2c(n1)OC(c1ccc(Br)cc1)Nc1ccccc1-2 (centres undefined) | . | . | .
Nc1c(C=C2C=CC(=O)C=C2)c(=O)nc2sc(-c3ccccc3)nn12 | . | / | .
CNC(=O)CSc1cn(CC(=O)N2CCCCCC2)c2ccccc12 | . | . | .
COCc1cc(C)nc(NN=Cc2ccc(-c3ccc(Br)cc3)o2)c1C#N | . | . | .
O=C(Nc1cccc(-c2cccc(-c3ccc4c(c3)OCCO4)n2)c1)c1cncc(Br)c1 | . | . | .
Cc1cc(O)c(C=O)c2c1C(=O)Oc1c(COC(=O)/C=C/C(=O)O)c(O)c(C(=O)O)c(C)c1O2 | / | 67 | 69
CCOC(=O)c1nc2ccccc2nc1N1CCN(C(=O)N2CCOCC2)CC1 | 52 | / | .
CCCN1CCN(C(=O)CC2CCCN(c3cnn(C)c(=O)c3)C2)CC1 (centres undefined) | / | . | .
Clc1ccc(C2=Nc3ncnn3C(c3ccc(Cl)cc3)C2)cc1 (centres undefined) | . | / | .
O=c1c(O)c(-c2ccc(O)cc2O)oc2cc(O)cc(O)c12 | . | . | .
Cc1noc(C)c1CO[C@H]1CCOC[C@H]1NC1CSCCSC1 | / | . | .
NC(=O)C1CCCN(C(=O)c2ccc(Cl)s2)C1 (centres undefined) | . | / | .
O=[N+]([O-])c1ccc2nc(-c3nc4ccc([N+](=O)[O-])cc4[nH]3)[nH]c2c1 | . | / | .
CC(C)CN1C(=O)/C(=C/c2ccc3c(c2)OCCO3)N(C)C1=S | . | . | .
O=C(O)CCn1c(O)c(C=C2C=Nc3ccccc32)sc1=S | 46.5 | . | .
Cc1ccnc(SCc2cc(=O)c(OC(=O)Cc3cccc4ccccc34)co2)n1 | . | 60 | .
CC(C)CN(Cc1ccc(C(O)(c2ccccc2)c2ccccc2)o1)Cc1ccccc1F | . | . | .
O=C(O)c1ccc(-n2c(O)c(C=C3C=Nc4ccccc43)sc2=S)cc1 | . | . | .
Cc1[nH]cnc1C(=O)N1CCN(C2CCc3ccccc3C2)CC1 (centres undefined) | . | . | .
SMILES | NPYLR7 agonist | mcGAS lum | hcGAS inh
CC1C(=O)N(c2ccc(F)cc2F)CCN1C(=O)c1cccc(F)c1 (centres undefined) | . | 72 | .
O=C1CCCC(=O)C1CC1C(=O)CCCC1=O | . | . | .
COc1ccc(CCNc2cc(C)nn3cnnc23)cc1 | . | . | .
CCn1cc(C(CC(=O)NCc2ccc3c(c2)OCO3)c2cc(OC)cc(OC)c2)c2ccccc21 (centres undefined) | . | . | .
CCOc1cc(/C=C2/NC(=S)NC2=O)cc(Br)c1O | 52 | . | .
Cc1cc(C)nc(SCc2cc(=O)c(OC(=O)Cc3cccc4ccccc34)co2)n1 | . | 68 | .
O=C(c1ccc(Cl)cc1)N1CCCN(c2nc3ccccc3nc2-c2ccccc2)CC1 | . | . | .
O=C1c2ccc(-c3nc4ccccc4c(=O)o3)cc2C(=O)N1c1ccc(Br)cc1 | . | . | .
COC1=C(OC)C(=O)c2ccccc2C1=O | . | . | .
COc1cc(-c2nc3n(n2)C(c2ccc(O)cc2)C(C(N)=O)=C(C)N3)cc(OC)c1OC (centres undefined) | 51 | / | .
CCOC(=O)c1c(-c2ccccc2)csc1N=Cc1nc(-c2ccccc2)oc1O | 97 | . | .
CCOc1cccc(C=C2Oc3cc(O)ccc3C2=O)c1OC | 69.7 | / | .
COCc1cc(C)nc(OCC(=O)N/N=C\c2cc(Br)cc(I)c2O)c1C#N | . | . | .
NC(=NC1C2CC3CC(C2)CC1C3)Nc1ccc(I)cc1 (centres undefined) | 43.1 | / | .
CC1(C)CC(c2[nH]cnc2-c2ccccc2)CCO1 (centres undefined) | 58.3 | / | .
CN(C)c1ccc(/C=C2/SC(=S)N(CC(=O)O)C2=O)cc1Br | 124 | / | .
Nc1c(C=C2C=CC(=O)C=C2)c(=O)nc2sc(-c3ccccc3Cl)nn12 | . | / | 42
CC(=O)NC1CCN(c2cc(C)c3cc4c(cc3n2)CCC4)CC1 | . | / | .
